High-throughput results: PubChem BioAssay, National Center for Advancing Translational Sciences (NCATS)
Sampled rows, rich in hits. Any-hit rate of the full collection: about 2.9%.
Pol iota inh – qHTS for Inhibitors of Polymerase Iota; Potency, µM (doses to about 115 µM), most hits filed as inhibitors; DNA polymerase iota (Homo sapiens), Q9UNA4; Pol iota fluorescent replication assay, 10 min; hit rate 1% among 390,000
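Pol iota at 10 nM preincubated 15 min with compounds at room temperature; reaction started with fluorescent substrate, 50 nM final. Fluorescence read kinetically at 0 and 10 min; buffer-only wells as negative control.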
12-LOX inh – Primary qHTS assay for inhibitors of human arachidonate 12S-lipoxygenase (ALOX12): Round 2. Polyunsaturated fatty acid lipoxygenase ALOX12 (Homo sapiens), P18054. purified 12hLO, xylenol orange hydroperoxide absorbance. Potency, µM (highest dose often 108 µM), actives largely listed as inhibitors. hit rate 1.1% among 580,000. AID 1671190, 2021
Target sequence (P18054 whole entry, looked up): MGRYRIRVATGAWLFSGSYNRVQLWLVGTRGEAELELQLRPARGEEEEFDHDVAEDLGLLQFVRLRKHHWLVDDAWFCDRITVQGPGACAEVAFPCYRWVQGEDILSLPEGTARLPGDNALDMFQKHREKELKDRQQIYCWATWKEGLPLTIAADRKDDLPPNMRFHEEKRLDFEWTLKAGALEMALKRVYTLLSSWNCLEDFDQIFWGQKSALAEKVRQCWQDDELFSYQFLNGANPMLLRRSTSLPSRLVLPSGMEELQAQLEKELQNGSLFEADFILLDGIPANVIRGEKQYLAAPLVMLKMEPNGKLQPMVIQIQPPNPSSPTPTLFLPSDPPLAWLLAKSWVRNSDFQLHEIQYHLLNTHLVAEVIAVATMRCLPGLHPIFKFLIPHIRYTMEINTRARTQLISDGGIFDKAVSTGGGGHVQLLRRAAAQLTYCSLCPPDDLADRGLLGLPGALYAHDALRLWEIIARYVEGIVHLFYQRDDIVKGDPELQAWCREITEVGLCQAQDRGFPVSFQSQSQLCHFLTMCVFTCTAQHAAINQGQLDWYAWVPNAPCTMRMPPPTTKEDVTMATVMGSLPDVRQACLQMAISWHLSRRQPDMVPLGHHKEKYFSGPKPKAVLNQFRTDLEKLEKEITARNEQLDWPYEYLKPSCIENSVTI
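Hydroperoxide product was detected by ferrous iron/xylenol orange as the 573 to 405 nm absorbance ratio. Arachidonic acid at 40 uM (final) was turned over for 30 min at room temperature by 150 nM human 12hLO, pH 7.0 Hepes buffer, after 15 min compound preincubation.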
Pol beta inh – qHTS Assay for Inhibitors of DNA Polymerase Beta; Potency, µM (highest dose often 114 µM), most hits filed as inhibitors; AID 485314, 2010; P06746; hit rate 1.3% among 340,000; Pol beta primer extension/strand displacement, fluorescence kinetic
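Values derive from four-parameter Hill fits of normalized kinetic data: reads at 0 and 10 min following addition of 50 nM substrate to 10 nM Pol beta preincubated 15 min with compound.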
PI5P4Ka inh – qHTS for Inhibitors of phosphatidylinositol 5-phosphate 4-kinase (PI5P4K); Phosphatidylinositol 5-phosphate 4-kinase type-2 alpha (Homo sapiens), P48426; PI5P4Kalpha enzyme, ADP-Glo luminescence, 60 min; stronger effect = lower value; max response, %; hit rate 1.2% among 330,000; AID 652105, 2013; active = max response of -50% or lower; inconclusive = between -30% and -50%; inactive = -30% or higher; also: value at the top dose of about 77 µM
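Luminescence from ADP-Glo served as readout of PI5P4Kalpha activity in a qHTS format. Reaction: enzyme, substrate, compound, ATP at 5 microM final, 60 min at RT.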
Pol kappa inh-1 – qHTS for Inhibitors of Polymerase Kappa | purified Pol kappa, fluorescent DNA synthesis assay, 10 min | Potency, µM (top dose mostly 107 µM), most hits filed as inhibitors | hit rate 0.53% among 400,000 | AID 588579, 2011
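Pol kappa 10 nM + cpd, 15 min RT; start w/ substrate 50 nM final; fluorescence kinetic read, 0 and 10 min. Neg ctrl: buffer, no enzyme.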
Pol eta inh-1 – qHTS for Inhibitors of Polymerase Eta. DNA polymerase eta (Homo sapiens), Q9Y253. recombinant Pol eta, fluorescent DNA replication assay. Potency, µM (titrated, usually from 114 µM), usual class: inhibitors. hit rate 1.2% among 390,000. AID 588591, 2011
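Pol eta (10 nM) was preincubated with compounds for 15 min at room temperature, after which fluorescent replication substrate (50 nM final) was added to start the reaction. Fluorescence was read kinetically at 0 and 10 min.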
TbPGK inh – qHTS for inhibitors of Phosphogylcerate Kinase: Hit Validation Screen | shares compounds with Pol kappa inh-1 | TbPGK coupled GAPDH assay, Kinase-Glo luminescence | Potency, µM (series often up to 57.5 µM), usual class: inhibitors | hit rate 79% among 500 | AID 686980, 2013; also: nearly all actives have a fitted effect of over 65% in size
Pol iota confirm – qHTS for Inhibitors of Polymerase Iota: Confirmatory Assay for Cherry-picked Compounds. shares compounds with Pol kappa inh-1. Pol iota primer extension, TAMRA/BHQ fluorescence. Potency, µM, most hits filed as inhibitors. hit rate 77% among 1,500
GALK confirm – Confirmation Assay for Inhibitors of Human Galactokinase (GALK) | hit rate 70% among 150 | shares compounds with Pol eta inh-1 | Potency, µM (titrated, usually from 115 µM), usual class: inhibitors | purified GALK, Kinase-Glo ATP depletion luminescence
GALK redox cs – Confirmatory Assay for Inhibitors of Human Galactokinase (GALK): Phenol-HRP redox assay counterscreen | hit rate 40% among 150 | Phenol red-HRP H2O2 redox cycling, absorbance 600 nm | shares compounds with Pol eta inh-1 | Potency, µM (top dose mostly 115 µM), usual class: inhibitors | AID 2035, 2009
HEK293 viability – Secondary Assay for Inhibitors of Human Galactokinase (GALK): HEK-293 Cell Viability Assay | shares compounds with Pol eta inh-1 | HEK-293 viability, ATP luminescence (CellTiter-Glo), 24/48 h | Potency, µM (titrated, usually from 46.1 µM), most hits filed as inhibitors | hit rate 10% among 170 | AID 2547, 2010
Pol kappa inh-2 – qHTS for Inhibitors of Polymerase Kappa: Confirmatory Assay for Cherry-picked Compounds. shares compounds with Pol eta inh-1. purified Pol-kappa, fluorescent strand-displacement substrate. Potency, µM, usual class: inhibitors. hit rate 76% among 920. AID 720501, 2013
Pol eta inh-2 – qHTS for Inhibitors of Polymerase Eta: Confirmatory Assay for Cherry-picked Compounds; shares compounds with Pol eta inh-1; Pol eta primer extension, TAMRA/BHQ fluorescence, 10 min; Potency, µM, actives largely listed as inhibitors; hit rate 64% among 2,600; AID 720502, 2013
Numbers stand for hits; n = inactive; u = inconclusive; x = no result shown. Unless noted, calls follow the shape of the dose curve; as a rule, active = well fitted curve in the direction sought with a large enough effect; inconclusive = small, poorly fitted or top-dose-only effect, or another doubt; inactive = no such curve, though single readings can be large; an effect the other way counts as inactive or inconclusive.

SMILES | Pol iota inh | 12-LOX inh | Pol beta inh | PI5P4Ka inh | Pol kappa inh-1 | Pol eta inh-1 | TbPGK inh | Pol iota confirm | Pol kappa inh-2 | Pol eta inh-2 | others
O=C(Cc1csc(N2CCOCC2)n1)N/N=C/c1ccc(O)c(O)c1O | u | n | u | -60 | u | u | x | 15 | x | 43
O=C(O)CN1C(=O)/C(=C\c2cc(Br)ccc2OCc2ccc(Cl)cc2)SC1=S | n | 20µM | u | u | n | 22.4µM | x | u | x | 47.8
CCOc1ccc(CCNC(=O)c2cc3c(s2)-c2ccccc2S(=O)(=O)C3)cc1 | x | n | x | x | x | x | x | x | x | x
CCc1cccc(NC(=O)Nc2ccc(OC)cc2)c1 | x | n | x | x | x | x | x | x | x | x
Cc1cc(C)n(-c2ncnc3sc(C)c(-c4ccc(Cl)cc4)c23)n1 | x | n | x | x | x | x | x | x | x | x
COc1ccc(-n2c(=S)[nH]c3[nH]ncc3c2=O)cc1 | n | n | n | n | n | n | x | x | x | x
CCc1ccc(C(=O)C(C)Oc2ccc3ccc(=O)oc3c2)cc1 (centres undefined) | x | n | x | x | x | x | x | x | x | x
COc1cc(/C=C2\SC(=O)N(CC(=O)Nc3ccc(C)cc3)C2=O)cc(Cl)c1OCC(=O)O | 20µM | n | 50.1µM | n | u | u | 5.8µM | 4.23 | x | u
O=C1C(=Cc2ccco2)CCC1=Cc1ccco1 | u | 35µM | x | -84 | 5µM | 0.79µM | 18µM | 3 | 2.7 | 5.4
O=C(/C=C/c1ccc(Br)cc1)NC(=S)Nc1ccc(S(=O)(=O)Nc2nccs2)cc1 | n | n | u | n | n | u | x | 15 | x | 17
COc1cc(/C=C2\SC(=O)N(c3cccc(Cl)c3)C2=O)cc([N+](=O)[O-])c1O | 6.31µM | u | 6.31µM | -80.8 | u | u | 4.61µM | 37.7 | 4.23 | u
COc1cc2c(cc1OC)-c1c(c(C(=O)N3CCC(C(N)=O)CC3)nn1-c1ccccc1F)C2 | x | n | x | x | x | x | x | x | x | x
CCCCCCc1c(C)c2ccc(OCC(=O)N[C@@H](Cc3ccccc3)C(=O)O)cc2oc1=O | n | n | n | n | n | 35µM | x | 84 | x | u
Cc1ccc2nc(NC(=O)CSc3nccn3Cc3ccc(Cl)cc3)sc2c1 | n | n | n | x | n | n | x | x | x | x
Cc1n[nH]c(=S)n(NC(=O)/C=C/C(=O)Nn2c(=S)[nH]nc(C)c2=O)c1=O | u | u | 20µM | u | 8.9µM | 8.9µM | 21µM | 21 | 9.5 | 9.5
CCN1CCC2(CC1)Oc1c(OC)cccc1C1CC(c3ccc(Cl)cc3)=NN12 (centres undefined) | x | n | x | x | x | x | x | x | x | x
O=C(Nc1nccs1)c1sccc1-c1ccccc1 | x | n | x | x | x | x | x | x | x | x
CCOC(=O)c1ccc(N2CCN(c3cc(C)ccc3C)CC2)c(N)c1 | n | n | n | n | n | n | x | x | x | x
O=C1NN(c2ccccc2)C(=O)/C1=C/c1ccc(Sc2cccc3ccccc23)o1 | 11µM | u | 20µM | u | u | 28µM | x | 75 | x | 30
O=[N+]([O-])c1cc2ccccc2c(O)c1O | x | u | x | u | x | 4.5µM | x | 12 | 2.1 | 7.6
O=C1C=CC2=C3c4cc(O)c(O)cc4CC3(O)COC2=C1O (centres undefined) | 1.26µM | u | x | -90.1 | 1.12µM | 0.794µM | 0.58µM | x | x | x | GALK confirm=21.1µM;GALK redox cs=n;HEK293 viability=n
Fc1ccc(Br)cc1-c1nc2cc3c(cc2[nH]1)OCCO3 | x | n | x | x | x | x | x | x | x | x
CC(C)CCOC(=O)CC(C)C | x | n | x | x | x | x | x | x | x | x
CC(=O)Nc1ccc(C(=O)NC[C@@H]2C=C(C)[C@H](Cc3nnc(-c4ccccc4F)o3)C[C@H]2C(C)C)cc1 | x | n | x | x | x | x | x | x | x | x
CC(=O)c1cccc(NC(=O)CSc2ccc(-c3ccco3)nn2)c1 | 22µM | u | 50µM | u | u | u | x | u | x | u
CC1OC(OCC2OC(Oc3c(-c4ccc(O)cc4)oc4cc(O)cc(O)c4c3=O)C(O)C(O)C2O)C(O)C(O)C1O (centres undefined) | u | u | u | -67 | 28µM | 10µM | 5.2µM | 42 | x | 60
CCC(C)C(=O)Nc1nc(-c2c(C)[nH]c3ccccc23)cs1 (centres undefined) | x | n | x | x | x | x | x | x | x | x
COc1ccc(O)c(/C=N/NC(=O)c2c(C)nnn2-c2nonc2N)c1 | u | n | 4.5µM | n | u | u | x | 75 | u | x
